# Sm TGR block – blocks Schistosoma mansoni thioredoxin glutathione reductase; Q962Y6; purified TGR, DTNB reduction, TNB absorbance 405 nm; Potency, µM (doses to about 114 µM), usual class: inhibitors; actives 3% (n = 360,000); AID 485364; active = well fitted inhibition curve with a large enough effect; inconclusive = small, poorly fitted or top-dose-only effect; inactive = no such curve, though single readings can be large or run the other way; note: nearly all actives have a fitted effect of over 60% in size
#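 TGR 20 nM + NADPH 100 uM (dispensed conc.), cpd preinc 15 min RT; start with NADPH (500 uM addition) then DTNB (15 mM addition). Kinetic TNB absorbance, 405 nm filter. Four-parameter Hill fit across titration.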
# FMDV inh – antivirals against foot and mouth disease virus; Potency, µM (titrated, usually from 57.9 µM), hits mostly inhibitors; FMDV antiviral cell-based qHTS; actives 1.2% (n = 410,000); calls by dose curve; tested in HEK293T cells; note: read-out not given here; nearly all actives have a fitted effect of over 45% in size
# Shiga toxin inh – inhibitors of Shiga toxin in Vero cells. actives 9.2% (n = 290,000). Vero cells, Shiga toxin protein synthesis inhibition reporter. AID 2315. inhibition, % at 38.7 µM; in the data active = inhibition mostly above about 28%, no sharp cut-off; inactive = mostly below about 43%
# CHX counter – counter-screen for Shiga toxin inhibitors: cycloheximide protein synthesis inhibition; cell reporter, cycloheximide protein synthesis inhibition counterscreen; max response, %; actives 12% (n = 300,000); in the data active = max response mostly above about 13%, no sharp cut-off; inactive = mostly below about 14%; note: read at 38.3 µM for the half of the compounds with a filed dose
# Hits are given with their value; – = inactive; ? = inconclusive; · = not tested or not shown; + = active, no number; [ ] = another dose, or the depositor's remark. Shown are actives, neighbours in structure and some others; about 12% of the full set was active somewhere.
SMILES,Sm TGR block,FMDV inh,Shiga toxin inh,CHX counter
Cc1[nH]c2ccccc2c1C(O)CN1CCC2(CC1)OCCO2 (stereo not given),16µM,–,–,–
O=C(Nc1cccc2cccnc12)c1c(Cl)cc(Cl)cc1Cl,·,·,–,–
O=C(NC1CCCC1)C(c1ccncc1)N(CCCN1CCOCC1)C(=O)c1ccc(-c2ccccc2)[nH]1 (stereo not given),?,–,–,–
CCOc1ccc(NC(=O)c2ccccn2)cc1,–,3.2µM,–,–
CC(C)CN1CCC(Oc2cccc(C(=O)NCCc3ccccc3)c2)CC1,–,–,60,27
Cc1cccc(Nc2n[nH]c(C)c2[N+](=O)[O-])c1,–,–,107,63
O=C(Nc1ccc(Cl)c(Cl)c1)C1=Cc2ccccc2OC1,–,–,66,43
Cc1ccc(OC(=O)CSc2nnc(CNC(=O)c3ccccc3)o2)cc1,–,–,·,·
COc1ccccc1CNc1nc(NCc2ccccc2OC)c2sccc2n1,·,22.4µM,·,·
CC(C)=CCC/C(C)=C/COc1ccc2ccc(=O)oc2c1,–,–,–,–
O=C(c1ccc(F)c([N+](=O)[O-])c1)N1CC2CC(C1)c1cccc(=O)n1C2 (stereo not given),?,–,105,44
CN(C)S(=O)(=O)N1CCC(Oc2cccc(C(=O)NC3CCCCCC3)c2)CC1,–,?,–,–
Cc1c(/C=N/NC(=O)c2ccc3c(c2)OCO3)cnn1C,–,–,–,–
COc1ccc(NC(=O)C2CC(=O)n3cnnc3S2)cc1 (stereo not given),0.282µM,–,–,–
CCCS(=O)(=O)c1ncc(Cl)c(C(=O)N(Cc2ccccc2)Cc2ccco2)n1,5µM,16µM,–,–
COc1ccc(Nc2nc(C(=O)NCc3ccco3)cs2)cc1,–,–,–,14
Oc1ccc(/C=N/N=C/c2ccc(O)cc2)cc1,·,–,115,50
O=Nc1c(O)c2ccccc2c2ccccc12,·,11.2µM,·,·
O=C(CNC(=O)c1ccccc1)NCC1COc2ccccc2O1 (stereo not given),–,–,–,–
COc1ccc([C@H]2OCC3C2CO[C@@H]3c2ccc(OC)c(OC)c2)cc1OC (stereo not given in full),·,·,–,–
BrC(=C\c1ccccc1)/C=N/Nc1nc(N2CCOCC2)nc(N2CCOCC2)n1,?,–,–,–
NC(=O)c1cccc(-c2ccnc3c2CC(C(=O)Nc2ccccc2)O3)c1 (stereo not given),·,–,·,·
Cc1cccc(-n2cc(CN3CCCN(C=O)CC3)c(-c3cccc(F)c3)n2)c1,–,–,52.3,23.9
COc1ccc(OCC(=O)NCCS(=O)(=O)N2CCN(c3cccc(Cl)c3)CC2)cc1,–,–,·,·
Cn1ccnc1SCc1nc2c(cnn2-c2ccccc2)c(=O)[nH]1,–,–,–,–
SMILES,Sm TGR block,FMDV inh,Shiga toxin inh,CHX counter
CCOC(=O)Cc1ccc(Nc2nc(NCc3ccccc3)nc3ccsc23)cc1,·,28.2µM,·,·
COCCNC(=O)C(=O)N/N=C(\C)CC(=O)Nc1ccc2c(c1)OCO2,?,–,–,–
O=C(NC(=S)Nc1nc(-c2ccc(Br)cc2)cs1)c1cccnc1,–,–,–,–
CCOC(=O)c1cnn(-c2cccc(Cl)c2)c1C1CCN(C(=O)OC(C)(C)C)CC1,–,?,·,·
Cc1occc1C(=O)N/N=C/c1c[nH]c2ccccc12,–,–,96.0,47.6
CCC(C)(C)n1nnnc1C(c1ccc(C)cc1)N1CCC(C)CC1 (stereo not given),–,–,–,–
COc1ccc(S(=O)(=O)N[C@@H](CSCc2ccccc2)C(=O)O)cc1,39.8µM,–,–,–
CCOC(=O)/C(=C\c1cccnc1)C(=O)c1cc(C(C)=O)c(Nc2ccccc2)s1,20µM,3.98µM,–,–
Cc1ccc(C(=O)N/N=C/C=C/c2ccccc2)cc1,–,–,–,25
CCC(=O)N1CCc2cc(S(=O)(=O)NCCC(=O)Nc3ccc(C)cc3C)ccc21,–,–,·,·
CC(=O)c1ccc2c3c(cccc13)C(=O)N(CCc1ccccc1)C2=O,–,–,49,32
COC(=O)C1=C[C@@H](C(=O)OC)[C@@H]2C3=C(C(=O)C2(C)C)[C@H](c2ccccc2)[C@@H]2C(=O)N(c4ccccc4)C(=O)[C@@H]2[C@@H]3C1,·,·,–,–
COc1ccc(C(c2c(NC(=O)c3ccco3)sc(C)c2C)N2CCOCC2)cc1 (stereo not given),–,–,·,·
CCn1c(SCc2nc3ccccc3c(=O)[nH]2)nc2ccccc2c1=O,–,?,–,–
CCc1nnc(NC(=O)CSc2nc3[nH]ncc3c(=O)[nH]2)s1,–,–,–,–
COC(=O)c1c(-c2ccccc2)csc1NC1=NS(=O)(=O)c2ccccc21,–,–,+,62
CCNc1ccc(Br)cc(C(=O)/C=C/c2c(Cl)cccc2Cl)c1=O,0.891µM,31.6µM,–,–
COc1ncc2ncc(=O)n(CCC#N)c2n1,·,–,·,·
O=C(O)CSc1ccc2ccccc2n1,–,–,–,–
Cc1cccc(NC(=O)c2ccc(S(=O)(=O)N(C)C)cc2)n1,–,–,78.0,36.7
COc1ccccc1N1CCN(C(=O)c2cnc(N3CCCCC3)c3ccccc23)CC1,–,?,·,·
CC(=O)c1cccc(NC(=S)NC(=O)c2ccc(C)cc2)c1,·,–,87.7,39.9
COc1ccc(-c2cc(=O)c3ccccc3s2)cc1,–[11.4 µM],·,93,29
CC1=NN(C(=O)c2csc(C)c2C)C(O)(C(F)(F)F)C1 (stereo not given),–,–,47,37
COc1cc(/C(C)=N/Nc2ccc(C(=O)O)cc2)cc(OC)c1OC,–,–,171,70
SMILES,Sm TGR block,FMDV inh,Shiga toxin inh,CHX counter
C/C(=N/NC(=O)c1ccncc1)c1ccc(NC(=O)c2ccc(Cl)cc2Cl)cc1,–,–,–,63
O=C(Nc1cc(Sc2ccccn2)cc([N+](=O)[O-])c1)c1cccc(F)c1,–,32µM,–,–
Cc1ccc(NC(=O)C(C)Sc2nnc3ccccn23)cc1 (stereo not given),·,–,·,·
CCOC(=O)c1c(C)[nH]c(CCC(=O)NCc2cccc(OC)c2)c1C,–,–,·,·
COc1ccc(Sc2ccc(/C=C3\C(=O)NN(c4ccccc4)C3=O)o2)cc1,–,40µM,–,–
O=C(O)C1CSC(c2coc3ccccc3c2=O)N1 (stereo not given),2.51µM,–,–,13.9
O=C(O)C1C(c2ccccc2)C(C(=O)OCc2ccco2)C1c1ccccc1 (stereo not given),?,–,–,–
O=C(CSc1ccc([N+](=O)[O-])cc1)c1ccccc1,·,–,·,·
COc1ccc(NC(=O)CN2CCN(Cc3ccccc3Cl)S2(=O)=O)cc1Cl,–,–,·,·
Cc1ccc2c(CN3CCOCC3)cc(=O)oc2c1,–,–,–,–
C/C(=N/NC(=O)c1ccccn1)c1ccc(O)cc1,–,–,60.0,31.6
N#Cc1ccc(CSc2nnc(Nc3ccccc3)s2)cc1,–[11.4 µM],–,–,–
CCCCCC(=O)N1c2ccccc2C(C)(c2ccccc2)CC1(C)C (stereo not given),–,–,–,–
Cc1ccc(NC(=O)c2sc3nc(-c4ccc(F)cc4)ccc3c2N)cc1F,–,–,·,·
Cc1nn(C(C)C(=O)Nc2ccccc2C(F)(F)F)c(=O)c2c1sc1ccccc12 (stereo not given),–,–,·,·
Cc1[nH]nc(Nc2ccccc2)c1[N+](=O)[O-],–,–,–,31
COC(=O)c1ccc(NC(=O)c2ccccc2SC)cc1,–,–,46.2,27.3
N#CCCn1c(=O)c(-c2cccs2)nc2cnc(N3CCNCC3)nc21,·,–,·,·
O=C(N/N=C/c1ccccc1C(F)(F)F)c1ccc2nc[nH]c2c1,–,–,29,49
